Hits are enriched below; roughly 3.3% of the tested compounds scored in any of these assays.
esBAF inh: inhibitors of esBAF chromatin remodeling in mouse ES cells; Bmi1-luciferase knock-in reporter, 24 h; 100% = twice the neutral-well signal; reporter increase, % at 12.5 µM; 350,000 tested, 2% active; in the data active = activation above about 40%;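 note: a rise in the Bmi1 reporter signal indicates esBAF inhibition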
697 NFkB inh: inhibitors of the PMA/ionomycin-induced NF-kB reporter in 697 B cells; inhibition, % at 4 µM; 330,000 tested, 0.33% active; 697 B-cell NF-kB luciferase reporter, 16 h; in the data active = inhibition above about 35%
Gli-Sufu antag: antagonists of Gli-Sufu signaling. Sufu-KO-LIGHT fibroblasts, Gli luciferase reporter luminescence. inhibition, % at 5 µM. 340,000 tested, 0.74% active;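 active = inhibition above about 55%, limit read from the data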
SMARCA2 activ: increases SMARCA2 function in MMTV reporter cells | MG213 cells, MMTV-luciferase reporter, dexamethasone, overnight | activation, % at 9.1 µM | 370,000 tested, 1% active | AID 652017; in the data active = activation above about 7.8%
Jurkat NFkB inh: lowers PMA/ionomycin-induced NF-kB signal in Jurkat cells; PMA/ionomycin-induced NF-kB luciferase reporter, luminescence; inhibition, % at 4 µM; 330,000 tested, 0.53% active; AID 435003; in the data active = inhibition above about 50%
SMARCA2 conf: confirmation of SMARCA2 (BRM) function activators | shares compounds with SMARCA2 activ | MG213 cells, MMTV-luciferase with dexamethasone, luminescence, overnight; MG213 cells expressing E1A, Rb sequestered; DMSO wells 0%, reference activator 100% | activation, % at 9.1 µM | 3,500 tested, 30% active;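 active = activation above its plate's cutoff, the mean activation of tested wells plus 3 SD, cut at about 7.9% in these data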
GAL4-VP16 Luc: activates GAL4-VP16 luciferase, flagging SMARCA2 activator hits; shares compounds with SMARCA2 activ; HEK293 GAL4-VP16 pG5luc reporter, luciferase luminescence; scaled: DMSO wells 0%, SAHA wells 100%; activation, % at 9.1 µM; 3,500 tested, 41% active; AID 686939;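 active = activation above the solvent-only control well mean plus 3 SD, averaged across control plates, cut at about 5.2% in these data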
Numbers stand for hits; n = inactive; x = no result given.

SMILES	esBAF inh	697 NFkB inh	Gli-Sufu antag	SMARCA2 activ	Jurkat NFkB inh	SMARCA2 conf	GAL4-VP16 Luc
c1coc(-c2nc(-c3ccco3)c(-c3ccco3)nc2-c2ccco2)c1	n	n	n	n	n	x	x
O=C(C[n+]1cccc(Br)c1)c1ccccc1	n	n	n	n	n	x	x
Cc1ccccc1Cn1c([N+](=O)[O-])cnc1C	n	n	n	9.9	n	n	n
C/C(=N\NC(=S)NCc1ccccc1)c1cccs1	x	n	n	8.1	n	n	n
CN1c2ccc(C#Cc3cccnc3)cc2[C@H]2[C@H](CCN2C(=O)c2cccnc2)[C@H]1CO	n	x	x	x	x	x	x
COc1ccc(CNC(=O)C(=O)NCCC2CCCCN2S(=O)(=O)c2cccs2)cc1 (configuration not stated)	n	n	n	n	n	x	x
CCC(C)C(=O)OC1CCC=C2C=CC(C)C(CCC3CC(O)CC(=O)O3)C21 (configuration not stated)	x	x	n	n	x	x	x
CCN(CC)CCNC(=S)Nc1ccc2nc(N3CCCC3)cc(C)c2c1	n	n	n	9.6	n	15	n
Nc1cccc(-c2nc3ccccc3s2)c1	n	n	n	n	n	x	x
CCC(=O)Nc1ccc2c(c1)C(=O)N(C)C2=O	n	n	n	n	n	x	x
O=C(CCNC(=O)c1ccccc1)NCc1ccccc1F	n	n	n	9.4	n	n	n
CC1(C(=O)NCCN2CCOCC2)C=CC2(CCCCC2)N1C(=O)c1ccccc1 (configuration not stated)	n	n	n	8.7	n	n	n
Clc1ccc(OCCSc2ncccn2)cc1	x	n	n	8.0	n	n	5.5
CCCc1cc(C(=O)Nc2ccc(C)cc2)no1	73	n	n	12	n	n	6.9
COc1cccc(/C=C/C(=O)NNC(=O)c2ccncc2)c1OC	n	n	n	n	n	x	x
O=Nc1c2nc3ccccc3n(O)c-2c2ccccc12	48	n	x	8.0	n	29	5.5
CC(C)Oc1ccc(C2CC(=O)N(c3cccc(C(=O)O)c3)C2=O)cc1 (configuration not stated)	56	n	n	9.8	n	n	n
O=C(C[C@@H]1CC[C@H]2[C@@H](COC[C@@H](O)CN2Cc2ccc3c(c2)OCO3)O1)Nc1ccccc1	n	x	x	x	x	x	x
Cc1cc(Cl)c2ccc3ccccc3c2n1	x	n	n	n	n	x	x
Cc1ccc(C(=O)Nc2cccnc2Cl)cc1Cl	54	n	n	8.3	n	9.1	7.5
COCCN1CCN(C(=O)c2ccc3nc(Cc4ccc(OC)c(OC)c4)oc3c2)CC1	x	n	n	n	n	x	x
COCCNc1ncnc2c1cnn2-c1ccc(Cl)cc1	n	n	n	8.4	n	17	10
Fc1ccc(-c2nc3c4ccccc4ccn3c2Cc2cccc(F)c2)cc1	x	x	x	n	x	x	x
CO[C@H](CN(C)C(=O)Nc1ccc(F)cc1)[C@@H](C)CN(Cc1ccccc1Cl)[C@@H](C)CO	n	x	x	x	x	x	x
C[C@@H]1CN([C@H](C)CO)C(=O)c2cc(NS(=O)(=O)c3cccs3)ccc2O[C@@H]1CN(C)C	n	x	x	x	x	x	x
CCOC(=O)CSc1n[nH]c(-c2ccco2)n1	n	n	n	9.4	n	n	n
COc1ccc(NS(=O)(=O)c2cc(NC(=O)c3cncc(Br)c3)ccc2OC)cc1	n	n	n	n	n	x	x
O=C(Cc1ccc(Cl)cc1)NNC(=O)C(=O)NC1CCCCC1	n	n	n	n	n	x	x
O=C(COc1ccc(Cl)cc1[N+](=O)[O-])N1CCCCCC1	n	n	n	n	n	x	x
